Measured values from PubChem BioAssay AID1508600 (Functional Genomics Laboratory (NCATS/FGL), 2020).
Among all 53,000 sequences or so, about 3,700 (7%) were called active.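 How the source made its calls: active means gene knockdowns whose robust z-score for IL-1 alpha signal is at least 2 or at most -2, so actives lie on both sides; inactive means the rest.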 The entries come from a sample that favours actives as a whole.

assay: Components of the Cytosolic LPS Sensing Pathway: Gene Identification via Genome-wide siRNA Screen; conditions: RAW264.7 macrophages, IL-1a HTRF, actives lie on both sides, screened at 100 nM (by protocol), cells primed 5 h with Pam3CSK4 first;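 further: robust z of the log signal after scaling to non-targeting control siRNA wells of the plate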
In short: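 Three distinct siRNAs per gene were tested singly at 100 nM in RAW264.7 macrophages. Following Pam3CSK4 priming and 24 hour LipidA transfection, IL-1a secretion was read by HTRF.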

Row | Sequence | z-score
1 | GCAAAUUUAAGAGAAGUUGTT against Dse | -0.132 (inactive)
2 | UAGCCACUCAUCAUUCUAATT against Gm10319 | 0.964 (inactive)
3 | GCCUCAUUUGCUUCACUGUTT against Cd163l1 | 0.148 (inactive)
4 | GGACACUCAAUGAAAUCUATT against Foxp3 | 1.21 (inactive)
5 | GGACACUAUCCGUGCAUCUTT against Tsg101 | -1.13 (inactive)
6 | GGAAAUAGUACAGAAACCATT against Mcph1 | -2.44 (active)
7 | GGAGUACAUGACCACAGAUTT against Lncpint | -2.06 (active)
8 | GGGUUUUUUUUUCCUUGAATT against Smndc1 | -0.313 (inactive)
9 | GCCAACAGUACUUUGUUAATT against Chordc1 | 0.589 (inactive)
10 | GCCAGAUCUUUAUAUCCCGTT against Gdi2 | -0.094 (inactive)
11 | CCGAGCAGGAUUGCAUAUATT against Cspg5 | 1.41 (inactive)
12 | GGUGAUGAUGAUGUCUUUGTT against B3gnt7 | 1.93 (inactive)
13 | GGAGGUUACAUAACAGGUGTT against Itsn2 | 1.86 (inactive)
14 | GGUUUGAAAUAUUGUGGAUTT against Spdye4b | -1.23 (inactive)
15 | GGUAUUCGUGGAGUGGAGATT against Pdcd2l | 0.0458 (inactive)
16 | GGUGACAGUUGUUCACAAATT against 4933405O20Rik | -1.4 (inactive)
17 | GCACAUGCCAUACAACCAUTT against Fads1 | 0.655 (inactive)
18 | GGCUACGUGAAGGAACAGUTT against Rps10 | 0.397 (inactive)
19 | GGACAAAUGGGUAUUAUCUTT against Phxr4 | -1.01 (inactive)
20 | GCGAUGUGGACAGAAGUACTT against Cyba | 1.01 (inactive)
21 | GGCUCAGACCUGGAUACAUTT against Oas1e | -2.31 (active)
22 | CAAUCCUCAACGAUUACAUTT against Ncor1 | 2.05 (active)
23 | GGGUGAAGUAGGUGAAAAATT against H2-M10.6 | -0.361 (inactive)
24 | GGCACAGACGGAUCAACAGTT against Clcn3 | -0.725 (inactive)
25 | GGGUAUGACAACAAACUUCTT against Gabrg2 | -0.422 (inactive)
26 | GGCCUAUUUUUUCAUAGUUTT against Ptprs | 0.0729 (inactive)
27 | CGAACUUCAAGACUGUGAUTT against Cep95 | -0.248 (inactive)
28 | GCACUACAUUGUGGCUGUCTT against Itpr3 | -2.57 (active)
29 | CCUGAUUGACGACAGUAAGTT against Mcrs1 | 0.519 (inactive)
30 | GGAAGUUUGUUUGCUGUUATT against Slx4ip | 1.08 (inactive)
